Results on eight compounds are retold here after PubChem BioAssay (EPA / NIEHS).

For test [1], the target named is Transcription factor E2F1 (Homo sapiens) (UniProt Q01094). Description: ATG_E2F_CIS: Attagene CIS-FACTORIAL HepG2 Assay for human E2F Transcription Factor 1 (AID 2282935). To be noted: HepG2 Attagene cis-reporter, E2F reporter RNA transcripts; actives raise or lower the signal. The essentials: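 Transient MRTU transfection of HepG2; 24 h compound exposure; RNA → oligo(dT) RT → PCR → FAM label → HpaI cut → CE fluorescence. Gain/loss of signal fit against DMSO.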
Transcription factor E2F1 (Homo sapiens), sequence (Q01094 whole entry, looked up): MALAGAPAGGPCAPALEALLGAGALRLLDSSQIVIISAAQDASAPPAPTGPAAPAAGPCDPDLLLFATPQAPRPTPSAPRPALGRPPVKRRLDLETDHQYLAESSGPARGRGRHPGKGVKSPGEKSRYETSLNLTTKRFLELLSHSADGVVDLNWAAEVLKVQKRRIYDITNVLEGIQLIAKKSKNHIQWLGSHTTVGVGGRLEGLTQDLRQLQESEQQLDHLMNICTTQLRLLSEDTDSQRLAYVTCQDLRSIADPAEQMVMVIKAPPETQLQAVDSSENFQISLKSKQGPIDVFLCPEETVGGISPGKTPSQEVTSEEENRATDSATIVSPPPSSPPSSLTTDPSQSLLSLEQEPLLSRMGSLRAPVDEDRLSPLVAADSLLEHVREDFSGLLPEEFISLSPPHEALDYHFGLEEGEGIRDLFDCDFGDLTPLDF

A short description of test [2]: ATG_E_Box_CIS: Attagene CIS-FACTORIAL HepG2 Assay for human Enhancer Box (E-box) (AID 2282936). The conditions noted are these: HepG2 E-box cis-reporter transcription, actives raise or lower the signal. Summed up:
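Transiently transfected HepG2, endogenous TF-driven reporters, 24 h dosing. Readout: RT-PCR plus capillary electrophoresis of fluorescent reporter fragments. Gain or loss of signal fitted bidirectionally against DMSO baseline.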

Test [3] in a line: ATG_M_61_CIS: Attagene CIS-FACTORIAL HepG2 Assay for M61 Transcription Factor (Internal Marker) (AID 2282937). To be noted: HepG2 Attagene CIS-FACTORIAL M61 internal marker reporter; actives raise or lower the signal. The essentials: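 Readout: fluorescent reporter mRNA fragments resolved by capillary electrophoresis after RT-PCR. Transiently transfected human HepG2 cells carried MRTU constructs reporting endogenous TF activity; 24 h chemical exposure; gain or loss of signal fitted relative to DMSO.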

Test [4] in a line: ATG_EGR_CIS: Attagene CIS-FACTORIAL HepG2 Assay for human Early Growth Response 1 (EGR1) (AID 2282938). The conditions noted are these: HepG2 Attagene CIS-FACTORIAL EGR reporter mRNA; actives raise or lower the signal. Summed up: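 Read-out: fluorescent reporter-mRNA fragments resolved by capillary electrophoresis after RT-PCR, 24 h post-dose in transiently transfected HepG2. Endogenous transcription-factor activity reported via cis-element-regulated reporter units; gain or loss fitted relative to DMSO.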

Test [5] in a line: ATG_M_19_CIS: Attagene CIS-FACTORIAL HepG2 Assay for M19 Transcription Factor (Internal Marker) (AID 2282939). The conditions noted are these: HepG2 Attagene CIS-FACTORIAL M19 internal marker reporter; actives raise or lower the signal. Summed up:
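In this multiplexed cell assay, transiently transfected HepG2 reporter units report endogenous transcription-factor activity; after 24 hours of treatment, labelled reporter cDNA fragments are quantified by capillary electrophoresis and fitted bidirectionally against DMSO.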

Test [6] in a line: ATG_ERE_CIS: Attagene CIS-FACTORIAL HepG2 Assay for Estrogen Response Element (ERE) (AID 2282940). The conditions noted are these: HepG2 ERE cis-reporter, Attagene RNA transcript; actives raise or lower the signal. The essentials:
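Measuring endogenous transcription factor output, the assay doses transfected HepG2 cells for 24 hours and quantifies reporter transcripts by fluorescent RT-PCR and capillary electrophoresis, with DMSO as baseline.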

Test [7] is described as follows: ATG_Ets_CIS: Attagene CIS-FACTORIAL HepG2 Assay for human Erythroblast Transformation Specific (ETS) (AID 2282941). To be noted: HepG2 ETS cis-reporter transcription, actives raise or lower the signal. Summed up:
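Bidirectional fit versus DMSO of reporter mRNA signal, detected by RT-PCR and capillary electrophoresis in HepG2 cells transiently transfected with cis-element reporters and dosed 24 h.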

In test [8] the target is Hepatocyte nuclear factor 3-beta (Homo sapiens) (UniProt Q9Y261). Description: ATG_FoxA2_CIS: Attagene CIS-FACTORIAL HepG2 Assay for human Forkhead box A2 (FOXA2) (AID 2282942). To be noted: HepG2 cis-reporter transcription factor activity, 24 h; actives raise or lower the signal. The essentials:
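Readout: fluorescent reporter transcripts resolved by capillary electrophoresis after RT-PCR. Transiently transfected HepG2, 24 h compound exposure, endogenous TF activity at cis promoter elements. Gain or loss of signal fitted relative to DMSO.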

Test [9] in a line: ATG_FoxO_CIS: Attagene CIS-FACTORIAL HepG2 Assay for human Forkhead box O (FoxO) (AID 2282943). To be noted: HepG2 Attagene cis-reporter, FoxO element, mRNA; actives raise or lower the signal. Summed up:
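Read-out: fluorescence of 6-FAM-labelled reporter cDNA fragments resolved by capillary electrophoresis. Transiently transfected HepG2 cells were dosed for 24 h; activity fitted in both directions relative to DMSO controls.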

Test [10] can be described thus: ATG_GATA_CIS: Attagene CIS-FACTORIAL HepG2 Assay for human GATA Binding Protein (AID 2282944). To be noted: HepG2 GATA cis-element reporter, Attagene multiplex mRNA; actives raise or lower the signal. Summed up:
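Measures endogenous transcription factor-driven reporter mRNA in HepG2 cells transiently carrying cis-regulated constructs. 24 h dosing; RNA via oligo(dT) reverse transcription, PCR, HpaI digestion, capillary electrophoresis; fitted relative to DMSO.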

A short description of test [11]: ATG_GLI_CIS: Attagene CIS-FACTORIAL HepG2 Assay for human Zinc Finger Protein GLI1 (AID 2282945). To be noted: HepG2, Attagene cis-factorial reporter mRNA, GLI element; actives raise or lower the signal. The essentials: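 Transiently transfected HepG2 cells report endogenous transcription factor activity via cis-element-driven reporter units. After 24 h compound exposure, reporter mRNA was measured by RT-PCR with capillary electrophoresis; bidirectional fitting against DMSO baseline.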

The nature of test [12]: ATG_GRE_CIS: Attagene CIS-FACTORIAL HepG2 Assay for human Glucocorticoid Response Elements (GRE) (AID 2282947). The conditions noted are these: HepG2 GRE cis-reporter, Attagene multiplex mRNA; actives raise or lower the signal. Summed up:
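Read-out: fluorescent reporter-transcript fragments separated by capillary electrophoresis after RT-PCR. Transiently transfected HepG2 cells carrying cis-element-driven reporter units were dosed for 24 h; gain or loss of signal fitted against DMSO control.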

The nature of test [13]: ATG_M_32_CIS: Attagene CIS-FACTORIAL HepG2 Assay for M32 Transcription Factor (Internal Marker) (AID 2282949).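 Further: background control marker of the multiplexed CIS panel rather than a real target.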 To be noted: HepG2 Attagene cis-factorial M32 reporter, mRNA; actives raise or lower the signal. Summed up:
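Transient MRTU transfection of HepG2; 24 h compound treatment; TriZol RNA, oligo(dT) RT, reporter PCR, 6-FAM primer extension, HpaI cut, CE. Gain/loss of signal vs DMSO.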

Test [14] is described as follows: ATG_M_06_CIS: Attagene CIS-FACTORIAL HepG2 Assay for M06 Transcription Factor (Internal Marker) (AID 2282950). The conditions noted are these: HepG2 Attagene CIS-FACTORIAL M06 internal marker reporter; actives raise or lower the signal. The essentials:
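One of many multiplexed endpoints: HepG2 reporter mRNA after 24 h dosing, detected by RT-PCR and capillary electrophoresis fluorescence; gain or loss of signal analysed against DMSO.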

Test [15] concerns the target Hypoxia-inducible factor 1-alpha (Homo sapiens) (UniProt Q16665). Description: ATG_HIF1a_CIS: Attagene CIS-FACTORIAL HepG2 Assay for human Hypoxia Inducible Factor 1 (HIF1A) (AID 2282951). To be noted: HepG2 Attagene cis-factorial HIF1a reporter transcription; actives raise or lower the signal. The essentials:
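RT-PCR/capillary electrophoresis fluorescence readout of reporter transcripts from endogenous-TF-driven cis elements in transfected HepG2 cells, 24 h exposure; activity fitted in both directions against DMSO controls.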

In test [16] the target is Hepatocyte nuclear factor 6 (Homo sapiens) (UniProt Q9UBC0). Briefly: ATG_HNF6_CIS: Attagene CIS-FACTORIAL HepG2 Assay for human Hepatocyte Nuclear Factor 6 (HNF6) (AID 2282952). To be noted: HepG2 Attagene cis-factorial HNF6 reporter transcription; actives raise or lower the signal. Summed up:
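First, HepG2 cells were transfected with the multiplexed cis reporter library and dosed with chemical for 24 h. Next, RNA was reverse-transcribed, PCR-amplified and fluorescently labelled. Finally, HpaI-digested fragments were read by capillary electrophoresis.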

Test [17] addresses Heat shock factor protein 1 (Homo sapiens) (UniProt Q00613). Description: ATG_HSE_CIS: Attagene CIS-FACTORIAL HepG2 Assay for human Heat Shock Transcription Factor 1 (HSE) (AID 2282953). To be noted: HepG2 HSE cis-reporter, Attagene RNA transcription; actives raise or lower the signal. The essentials: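 Using HepG2 with transfected cis-driven reporter constructs, compound effects on endogenous factor activity are scored as reporter mRNA change at 24 h. Detection: RT-PCR, HpaI digestion, capillary electrophoresis; bidirectional fitting to DMSO.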

Test [18] in a line: ATG_MRE_CIS: Attagene CIS-FACTORIAL HepG2 Assay for human Metal Responsive Element (MRE) (AID 2282954). To be noted: HepG2 MRE cis-reporter transcription, Attagene multiplex; actives raise or lower the signal. The essentials:
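RT-PCR/capillary electrophoresis readout of reporter mRNA, 24 h post-dosing, in HepG2 cells transfected with multiplexed cis-regulated reporter constructs. Gain or loss of signal fitted bidirectionally against DMSO baseline.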

A short description of test [19]: ATG_ISRE_CIS: Attagene CIS-FACTORIAL HepG2 Assay for human Interferon Regulatory Factor 1 (IRF1) binding to an Interferon-Stimulated Response Element (ISRE) (AID 2282948). The conditions noted are these: HepG2 ISRE cis-reporter (Attagene), mRNA transcription readout; actives raise or lower the signal. Summed up:
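Uses HepG2 liver cells transfected with cis-regulated reporters and measures mRNA 24 h post-dosing through RT-PCR, primer-extension labelling and capillary electrophoresis, with DMSO as negative control.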

Molecules are shown by their SMILES. The source made the active and inactive calls. How the source made its calls: active means hit-call score of the fitted dose curve at least 0.9, where 1 is the maximum; inactive means score below 0.9.

Hepatocyte nuclear factor 6 (Homo sapiens), sequence (Q9UBC0 whole entry, looked up, the tested form may be a part): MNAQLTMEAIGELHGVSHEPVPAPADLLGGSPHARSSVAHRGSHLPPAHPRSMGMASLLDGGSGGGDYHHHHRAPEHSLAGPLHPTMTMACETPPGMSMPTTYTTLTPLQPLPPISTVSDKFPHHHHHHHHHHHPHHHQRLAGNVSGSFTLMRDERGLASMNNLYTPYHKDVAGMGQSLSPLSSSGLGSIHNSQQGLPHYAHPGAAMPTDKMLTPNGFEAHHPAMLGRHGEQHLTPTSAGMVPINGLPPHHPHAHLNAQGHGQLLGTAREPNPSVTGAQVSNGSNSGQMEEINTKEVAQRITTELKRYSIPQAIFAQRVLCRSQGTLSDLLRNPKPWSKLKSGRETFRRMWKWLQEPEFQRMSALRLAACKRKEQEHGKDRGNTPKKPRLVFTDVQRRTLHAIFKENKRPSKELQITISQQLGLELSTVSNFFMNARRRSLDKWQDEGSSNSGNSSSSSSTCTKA
Heat shock factor protein 1 (Homo sapiens), sequence (Q00613 whole entry, looked up): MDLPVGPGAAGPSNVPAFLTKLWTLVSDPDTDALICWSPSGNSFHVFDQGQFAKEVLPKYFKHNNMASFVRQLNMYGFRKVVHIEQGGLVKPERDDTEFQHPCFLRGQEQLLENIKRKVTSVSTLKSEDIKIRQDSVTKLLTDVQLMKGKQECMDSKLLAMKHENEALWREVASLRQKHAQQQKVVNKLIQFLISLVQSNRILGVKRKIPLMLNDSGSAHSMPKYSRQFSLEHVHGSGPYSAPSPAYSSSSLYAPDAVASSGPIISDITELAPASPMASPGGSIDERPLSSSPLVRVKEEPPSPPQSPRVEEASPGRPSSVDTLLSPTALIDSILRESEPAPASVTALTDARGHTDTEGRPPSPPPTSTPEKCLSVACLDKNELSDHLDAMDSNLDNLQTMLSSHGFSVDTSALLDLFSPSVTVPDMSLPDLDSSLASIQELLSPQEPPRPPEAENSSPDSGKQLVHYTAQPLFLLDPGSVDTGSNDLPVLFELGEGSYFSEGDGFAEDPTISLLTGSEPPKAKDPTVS
Hypoxia-inducible factor 1-alpha (Homo sapiens), sequence (Q16665 whole entry, looked up): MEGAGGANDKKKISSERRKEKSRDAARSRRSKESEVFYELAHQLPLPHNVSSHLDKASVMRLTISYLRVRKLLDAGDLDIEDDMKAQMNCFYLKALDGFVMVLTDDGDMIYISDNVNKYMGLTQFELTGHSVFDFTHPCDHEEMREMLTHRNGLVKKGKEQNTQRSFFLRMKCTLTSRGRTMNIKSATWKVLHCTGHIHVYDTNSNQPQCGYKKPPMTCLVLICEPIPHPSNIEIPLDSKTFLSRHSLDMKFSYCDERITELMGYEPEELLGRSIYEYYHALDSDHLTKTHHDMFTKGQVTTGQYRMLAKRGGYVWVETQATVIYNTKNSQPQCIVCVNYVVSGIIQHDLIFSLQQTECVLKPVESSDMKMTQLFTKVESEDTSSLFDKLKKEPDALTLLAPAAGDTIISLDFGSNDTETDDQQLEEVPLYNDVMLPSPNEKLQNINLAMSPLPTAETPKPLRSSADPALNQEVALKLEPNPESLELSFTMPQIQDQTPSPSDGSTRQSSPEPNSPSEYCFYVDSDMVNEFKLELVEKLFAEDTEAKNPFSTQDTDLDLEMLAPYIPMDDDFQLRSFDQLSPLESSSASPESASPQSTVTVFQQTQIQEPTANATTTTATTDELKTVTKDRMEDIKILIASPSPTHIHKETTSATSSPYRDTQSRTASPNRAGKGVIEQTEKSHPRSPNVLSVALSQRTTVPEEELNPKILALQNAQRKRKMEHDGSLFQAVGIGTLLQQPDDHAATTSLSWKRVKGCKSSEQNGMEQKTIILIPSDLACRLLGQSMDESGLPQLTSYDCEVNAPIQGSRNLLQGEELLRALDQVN
Hepatocyte nuclear factor 3-beta (Homo sapiens), sequence (Q9Y261 whole entry, looked up): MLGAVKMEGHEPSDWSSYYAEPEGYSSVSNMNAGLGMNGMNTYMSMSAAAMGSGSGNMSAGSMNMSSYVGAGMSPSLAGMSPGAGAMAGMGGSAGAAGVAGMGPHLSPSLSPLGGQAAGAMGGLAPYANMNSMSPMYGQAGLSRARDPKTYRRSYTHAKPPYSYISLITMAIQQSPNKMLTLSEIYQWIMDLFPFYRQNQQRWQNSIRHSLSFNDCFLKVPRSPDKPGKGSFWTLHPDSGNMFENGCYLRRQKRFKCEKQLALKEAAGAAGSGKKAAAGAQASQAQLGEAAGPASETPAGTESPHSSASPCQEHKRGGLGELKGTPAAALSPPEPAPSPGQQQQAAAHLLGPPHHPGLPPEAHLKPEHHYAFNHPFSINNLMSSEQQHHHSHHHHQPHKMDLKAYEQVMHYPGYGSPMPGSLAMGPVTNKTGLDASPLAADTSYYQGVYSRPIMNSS

As to `COc1cc(C)ccc1O`, the result in test [1], in [2], in [3], in test [4], in [5] and in test [6] was inactive. In addition, the result in [7], in test [8], in [9], in test [10], in [11] and in test [12] was inactive. For the same compound, the compound was classed as inactive in [13], in test [14], in test [15], in [16], in [17] and in test [18].

As to `CCCCNS(=O)(=O)c1ccc(C)cc1`, the outcome in test [1], in test [2], in [3], in [4], in test [5] and in [6] was inactive. In addition, the outcome in [7], in test [8], in [9], in test [10], in [11] and in test [12] was inactive. Also, the call in test [19], in [14], in [15], in [16], in [17] and in test [18] was inactive.

Consider `CCc1cccc(C)c1N`, for which the compound was classed as inactive in test [1], in test [2], in test [3], in [4], in [5] and in [6]. Moreover, the compound was classed as inactive in [7], in [8], in test [9], in [10], in test [11] and in test [12]. Besides, the compound was called inactive in [19], in [13], in test [14], in test [16], in test [17] and in test [18].

The term AC50 denotes the concentration at which the activity in the assay is half-maximal. In the case of `CCCCCCCO`, the call in test [1], in test [2], in [3], in [4], in test [5] and in test [7] was inactive. The compound was classed as inactive in test [8], in test [9], in test [10], in test [11], in test [12] and in test [19]. Also, the compound was classed as inactive in [13], in test [14], in test [16] and in test [18]. Further, the AC50 in test [6] is 30 µM (active).

As for `COCC(=O)O`, the result in [1], in test [2], in [3], in test [4], in [5] and in test [6] was inactive. Besides, the outcome in test [7], in test [8], in test [9], in [10], in test [11] and in test [12] was inactive. Besides, the compound was called inactive in [19], in test [13], in test [14], in test [15], in [16] and in test [17]. Further, the outcome in test [18] was inactive.

As to `CC(=O)CC(=O)Nc1ccccc1C`, the call in test [1], in test [2], in test [3], in [4], in [5] and in test [6] was inactive. Moreover, the compound was called inactive in test [7], in [8], in [9], in test [10], in test [11] and in test [19]. The outcome in test [13], in test [14], in test [15], in test [16], in test [17] and in test [18] was inactive.

As to `CC1=NN(c2ccc(S(=O)(=O)O)cc2)C(=O)C1N=Nc1ccccc1` (centres undefined), the call in [1], in test [2], in test [3], in test [4], in test [5] and in [6] was inactive. The compound was called inactive in test [7], in test [8], in test [9], in test [10], in [11] and in [12]. Besides, the compound was called inactive in test [19], in [13], in test [14], in test [15], in test [16] and in test [17]. In test [18], the compound was classed as inactive.

As to `C=C(C)C(=O)OCCOC(=O)C(=C)C`, the compound was called inactive in [1], in test [2], in test [3], in test [4], in [5] and in test [6]. Moreover, the result in test [7], in [8], in test [9], in test [10], in test [11] and in test [12] was inactive. The call in test [13], in test [14], in test [16], in test [17] and in test [18] was inactive.
